Screening data as filed in PubChem BioAssay.
Giardia FBPA inh = inhibitors of Giardia lamblia fructose-1,6-bisphosphate aldolase. A8B2U2. purified Giardia FBPA. Potency, µM (series often up to 59.6 µM), without a hit: at the highest dose activity, negative = inhibition, actives largely listed as inhibitors. actives 0.71% (n = 290,000). AID 2451; further: potency means the concentration at half of the fitted maximal effect; on the % scale 0 is the no-effect control and ±100 the full control effect; nearly all actives have a fitted effect of over 55% in size
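Giardia FBPA (40 nM reagent) was preincubated 10 min at RT with compound (up to 57.5 uM final), then substrate plus GAPDH/TPI/NAD/arsenate coupling system with diaphorase/resazurin was added; resorufin fluorescence (525/598 nm) was read after 20 min.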
TbPYK inhibitor = blocks Trypanosoma brucei pyruvate kinase. Q57TT1. TbPYK enzyme, Kinase-Glo Plus ATP luminescence, 45 min. Potency, µM (series often up to 76.8 µM), for inactives: at the highest dose activity, negative = inhibition, hits mostly inhibitors. actives 0.12% (n = 410,000). AID 624173; further: potency means the concentration at half of the fitted maximal effect; on the % scale 0 is the no-effect control and ±100 the full control effect; nearly all actives have a fitted effect of over 50% in size
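Enzyme and substrate buffer are dispensed first and compound is pin-transferred. ADP at 130 uM final then starts the reaction, which runs 45 min at room temperature. Detection reagent is added for 10 min before luminescence is imaged.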
Shiga toxin inh = Shiga toxin inhibition. Vero cells, Shiga toxin protein synthesis inhibition reporter. AID 2315. actives 9.2% (n = 290,000). inhibition, % at 38.7 µM; in the data active means inhibition mostly above about 28%, no sharp cut-off; inactive means mostly below about 43%; further: 0% is about no effect
Sm TGR inh = inhibitors of Schistosoma mansoni thioredoxin glutathione reductase; Q962Y6; purified TGR, DTNB reduction, TNB absorbance 405 nm; Potency, µM (doses to about 114 µM), for the others: at the top dose activity change, negative = inhibition, most hits filed as inhibitors; actives 3% (n = 360,000); further: potency means the concentration at half of the fitted maximal effect; on the % scale 0 is the no-effect control and ±100 the full control effect; nearly all actives have a fitted effect of over 60% in size
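First, TGR (20 nM dispensed) and NADPH were mixed with compound. Second, a 15 min room-temperature incubation followed. Third, further NADPH and then DTNB were added to start the reaction. Finally, TNB absorbance was monitored kinetically.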
Cycloheximide cs = counter-screen hit for Shiga toxin inhibitors, cycloheximide; cell reporter, cycloheximide protein synthesis inhibition counterscreen; max response, %; actives 12% (n = 300,000); AID 2314; in the data active means max response mostly above about 13%, no sharp cut-off; inactive means mostly below about 14%; further: read at 38.3 µM for the half of the compounds with a filed dose; 0% is about no effect
LmPK inhibitor = inhibitors of Leishmania mexicana pyruvate kinase | actives 0.37% (n = 290,000) | AID 1721 | Q27686 | Potency, µM (series often up to 57.5 µM), inactives show top-dose activity change, negative = inhibition, actives largely listed as inhibitors | purified LmPK, Kinase-Glo ATP luminescence, 1 h; further: potency means the concentration at half of the fitted maximal effect; on the % scale 0 is the no-effect control and ±100 the full control effect
Target sequence (Q27686 whole entry, looked up): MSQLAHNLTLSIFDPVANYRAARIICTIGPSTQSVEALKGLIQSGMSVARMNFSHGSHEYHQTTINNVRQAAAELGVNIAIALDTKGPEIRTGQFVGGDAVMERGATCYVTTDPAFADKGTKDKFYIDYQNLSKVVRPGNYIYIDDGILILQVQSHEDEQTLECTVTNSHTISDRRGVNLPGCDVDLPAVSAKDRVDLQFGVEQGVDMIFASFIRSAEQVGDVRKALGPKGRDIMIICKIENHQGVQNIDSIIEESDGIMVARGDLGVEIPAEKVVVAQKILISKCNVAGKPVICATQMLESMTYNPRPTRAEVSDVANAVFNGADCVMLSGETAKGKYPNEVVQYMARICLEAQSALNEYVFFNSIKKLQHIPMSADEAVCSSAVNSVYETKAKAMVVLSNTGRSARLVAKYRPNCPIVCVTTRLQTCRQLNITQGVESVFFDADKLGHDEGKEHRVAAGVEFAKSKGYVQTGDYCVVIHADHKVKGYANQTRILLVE
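Pyruvate kinase activity monitored as ATP production (luciferase luminescence). Conditions: 0.1 nM enzyme, 0.5 mM PEP, 0.1 mM ADP, 1 h, RT; normalized against uninhibited and no-enzyme wells.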
An asterisk follows results filed as active; ? = inconclusive; · = not tested or not shown; + = active, no number; [ ] = dose if it differs, or a comment. This excerpt belongs to a sample that is enriched for hits. Unless noted, the call rests on the fitted dose curve; in most records, active means well fitted curve in the direction sought with a large enough effect; inconclusive means small, poorly fitted or top-dose-only effect, or another doubt; inactive means no such curve, though single readings can be large; an effect the other way counts as inactive or inconclusive.

SMILES | Giardia FBPA inh | TbPYK inhibitor | Shiga toxin inh | Sm TGR inh | Cycloheximide cs | LmPK inhibitor
O=C(O)c1ccc(N/N=C/c2ccc(-c3ccccc3)cc2)cc1 | 13% | -16% | 100 | -2% | 27* | 3%[11.5 µM]
O=C(C1COc2ccccc2O1)N1CCN(c2nc3ccc(F)cc3s2)CC1 (configuration not stated) | · | -3% | · | 11% | · | ·
Fc1ccccc1OCCSc1nnnn1-c1ccccc1 | -11% | -2% | 84* | 1% | 47* | 11%
CSc1ccccc1OCc1cc(C(=O)NC(C)CCn2cccn2)no1 (configuration not stated) | · | 1% | 16 | -25% | 18 | 3%
C=CCn1c(=S)[nH]c2ccccc2c1=O | -14% | -10% | -4 | 2% | -1 | -6%
COc1ccc(C(=O)N2CCCC(CCC(=O)NCc3ccc(F)c(F)c3)C2)o1 (configuration not stated) | -7% | 0% | 94* | ? | 26* | -14%
COc1cccc(C(=O)OCC(=O)c2c[nH]c3ccccc23)c1O | 3% | 5% | 93* | 4% | 34* | -5%
COc1cc(OC)cc(C2=Nn3c(nnc3-c3ccccc3OC)SC2)c1 | -21% | · | -2 | · | -6 | ·
O=C(NCCc1ccccc1)c1ccco1 | 13% | -7% | 86* | -31% | 49* | -2%
Cc1ccc(-c2nc3c(c(=O)c4ccccc4n3C)c(=O)n2Cc2ccco2)cc1 | -8% | 28% | 0 | 32µM* | 9 | 5%
Cc1ccc(S(=O)(=O)N2CCOCC2)cc1NC(=O)CNCc1ccc(Cl)cc1Cl | · | -5% | · | · | · | ·
CC(=O)Nc1cccc(CP(=O)(c2ccccc2)c2ccccc2)c1 | 0% | 3% | 15 | 15% | -2 | -3%
COc1cccc(CN2CCNC(=O)C2CC(=O)NCCN2CCOCC2)c1OC (configuration not stated) | · | 1% | -6 | -9% | -4 | -5%
O=C(N/C=C/c1ccco1)Nc1cccc(Cl)c1 | -7% | -3% | 23 | 45µM* | 13 | 7%
Cc1ccc(S(=O)(=O)N2CCCc3cc(NC(=O)c4ccc(C(C)(C)C)cc4)ccc32)cc1 | · | 1% | · | 6% | · | ·
c1ccc2[nH]c(NN=C3CCCCCC3)nc2c1 | 0% | -3% | 110* | 0% | 44* | ?
COc1ccc(N(C(=O)/C=C\C(=O)Nc2ccc(C)cc2)C(C(=O)NCc2ccco2)c2ccc(C)cc2)cc1 (configuration not stated) | · | 4% | · | 45µM* | · | ·
CC(=O)Nc1ccc(-c2csc(N/N=C(/C)c3ccccc3)n2)cc1 | -26% | -16% | 18 | -21% | 12 | 0%
CCOc1cc(/C=N/NC(=O)c2ccccn2)ccc1OC(=O)c1ccc(F)cc1 | · | 2% | -12 | 50µM* | -5 | -4%
CN1CCN(C(=O)/C=C/c2ccc([N+](=O)[O-])o2)CC1 | -16% | -4% | 29* | 18µM* | 19* | -1%
O=S(=O)(c1ccc(Br)s1)N1CCN(c2ccnc3cc(Cl)ccc23)CC1 | 2% | 1% | 25 | -2% | 15* | 4%
CCn1nc(C)c(CNC(=O)c2cc(COc3cncc(Cl)c3)on2)c1C | 1% | -10% | -12 | -16% | 11 | 0%
Cc1ccc(CNC(=O)CCC2CCCN(Cc3cccc4c3OCO4)C2)o1 (configuration not stated) | 1% | -1% | -4 | ? | -2 | 11%
CC(=O)Nc1ccc(Cl)c(C(N)=O)c1 | 6% | 2% | -8 | 7% | -4 | 3%
CCc1cccc(NC(=O)CCN2C(=O)c3ccccc3Sc3ncccc32)c1 | · | -2% | · | 45µM* | · | ·
SMILES | Giardia FBPA inh | TbPYK inhibitor | Shiga toxin inh | Sm TGR inh | Cycloheximide cs | LmPK inhibitor
CC(C)OCCCNc1ncnc2c1cnn2-c1ccccc1 | 1% | 0% | 55* | 0% | 11 | 2%
COc1ccc(/C=N/NC(=O)c2cccnc2)cc1CN1CCCc2ccccc21 | -13% | -2% | 2 | -2% | 3 | -2%
CCOC(=O)c1nnsc1NC(=O)Nc1ccc(OC)cc1 | 3% | -3% | -7 | -3% | -3 | -9%
COc1cc(/C=N/NC(=O)c2ccccn2)ccc1OC(=O)c1cccs1 | · | 1% | 67* | -16% | 37* | -6%
Cc1ccc(CC(=O)Nc2nc3c(s2)CCCC3)cc1 | -1% | 1% | 46 | -16% | 26 | -11%
CCc1noc(C)c1C(=O)Nc1nc2c(C)cccc2s1 | · | 2% | · | 0% | · | ·
CCc1nn2c(-c3ccccc3OC)ccnc2c1-c1ccccc1 | · | 1% | · | 6% | · | ·
Nc1ccccc1SCc1cn2ccccc2n1 | 8% | 0% | 55* | -1% | 68* | -24%
CC(C)c1nc(CNC(=O)C2CCC(=O)N(CCc3ccc(Cl)cc3)C2)no1 (configuration not stated) | -3% | -6% | 8 | -7% | -2 | -1%
CC1(C)Cc2nc3[nH]c(=S)n(-c4ccccc4)c(=O)c3cc2CO1 | · | -8% | · | · | · | ·
Cc1nc(NS(=O)(=O)c2ccccc2)sc1NC(=O)Nc1ccccc1 | 3% | -9% | 17 | · | -1 | 5%
COC(=O)c1sccc1NC(=O)COc1ccccc1Cl | 7% | 0% | + | 1% | 33* | -17%
CC(C)CNC(=O)CCc1nc(-c2ccccc2)no1 | 2% | -5% | 33* | -2% | 27* | -1%
COc1ccc(/C(C)=N/Nc2ccc(C(=O)O)cc2)c(OC)c1 | -1% | 11% | 53* | -21% | 61* | 1%
COc1cccc(NC(=O)C2CC2)c1 | · | -4% | · | -1% | · | ·
CC(C)Cc1ccc(S(=O)(=O)N2CCC(c3ccncc3)CC2)cc1 | · | -4% | · | 9% | · | ·
O=C(COC(=O)c1cccc(S(=O)(=O)N2CCOCC2)c1)NCc1ccccc1 | · | -12% | · | · | · | ·
CCOc1cc(C(=O)Nc2nnc(C)s2)cc(OCC)c1OCC | 1% | 0% | 7 | 4% | 2 | 4%
O=C(C1CCCCC1)N(Cc1cccnc1)c1nc2ccc(Cl)cc2s1 | · | -2% | · | -3% | · | ·
Cc1[nH]n(-c2ccccc2)c(=O)c1/C=N/N1C(=O)c2cccc3cccc(c23)C1=O | -3% | -3% | 14 | -10% | -1 | -2%
CCCn1nnc(NC(=O)COc2ccccc2Cl)n1 | -1% | 0% | 62* | -11% | 24* | 3%
Cc1ccc(C(=O)c2coc3ccc(OCC(=O)O)cc23)cc1 | 4% | 1% | 35* | 0% | 22* | -10%
Cc1c(C(=O)NCc2ccccc2Br)oc2c1-c1[nH]ncc1CC2 | · | -5% | · | 1% | · | ·
Cc1ccc(Nc2c(-c3ccco3)nc3ccccn23)cc1 | -20% | -5% | 97* | ? | 30* | 2%
